Assay results published in PubChem BioAssay AID623959 (National Center for Advancing Translational Sciences (NCATS), 2012).
Out of some 1,400 compounds screened, fewer than 10 were called active. About 8% were inconclusive and are not listed. Calls follow the shape of the dose curve; as a rule, active = well fitted curve in the direction sought with a large enough effect; inconclusive = small, poorly fitted or top-dose-only effect, or another doubt; inactive = no such curve, though single readings can be large or run the other way. Only a sample is shown.

Biological target: Transient receptor potential cation channel subfamily V member 1 (Homo sapiens) (UniProt Q8NER1)
Sequence (Q8NER1 whole entry, looked up): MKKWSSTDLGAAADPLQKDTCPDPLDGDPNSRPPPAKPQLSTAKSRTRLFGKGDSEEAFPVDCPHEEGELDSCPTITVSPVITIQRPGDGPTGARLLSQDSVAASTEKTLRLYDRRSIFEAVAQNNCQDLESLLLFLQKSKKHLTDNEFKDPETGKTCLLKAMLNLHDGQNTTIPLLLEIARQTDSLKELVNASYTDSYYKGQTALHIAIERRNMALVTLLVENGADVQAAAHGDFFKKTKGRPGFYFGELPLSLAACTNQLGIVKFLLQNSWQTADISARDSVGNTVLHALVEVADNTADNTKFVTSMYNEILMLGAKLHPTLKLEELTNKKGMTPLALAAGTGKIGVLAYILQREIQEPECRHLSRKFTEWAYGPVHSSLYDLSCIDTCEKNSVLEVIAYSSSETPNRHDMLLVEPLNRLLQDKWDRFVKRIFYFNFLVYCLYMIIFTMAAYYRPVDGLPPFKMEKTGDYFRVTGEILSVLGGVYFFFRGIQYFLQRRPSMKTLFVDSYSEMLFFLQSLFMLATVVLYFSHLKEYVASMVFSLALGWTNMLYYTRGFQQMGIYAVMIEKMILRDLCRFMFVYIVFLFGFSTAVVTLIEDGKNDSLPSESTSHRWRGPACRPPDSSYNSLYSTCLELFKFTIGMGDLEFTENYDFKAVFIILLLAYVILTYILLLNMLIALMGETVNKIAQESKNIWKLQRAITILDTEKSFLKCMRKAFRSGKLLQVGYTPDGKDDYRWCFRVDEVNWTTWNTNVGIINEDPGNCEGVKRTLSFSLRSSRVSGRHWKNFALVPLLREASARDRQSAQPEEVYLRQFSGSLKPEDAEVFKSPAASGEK
Test: qHTS Assay for Compounds that Act as Potentiators of the Vanilloid Receptor 1: Hit Validation; as to activity change, positive = potentiation: % of control where 0% means no effect
Conditions: TRPV1-expressing cells, Fluo-8 calcium influx, capsaicin EC20; series mostly up to 42.1 µM; activity change, positive = potentiation: at the top concentration
Description: The transient receptor potential ion channel, family V, number 1, (TRPV1) is one of the most important molecular transducers of painful stimuli and a potential target for analgesic drug development. Although recent clinical trials with orthosteric antagonists have not produced a successful drug because of a hyperthermia side effect and their tendency to block thermal noxious pain, this ion channel is undeniably well placed in the pain pathway, and the idea of blocking pain signals before they enter the CNS is an excellent concept and of proven efficacy when TRPV1 agonists are used. We propose a new approach involving allosteric modulation to impose an activity-dependent constraint within the context of inflammation and tissue damage that would alter the responsiveness of the channel in a way that an orthosteric vanilloid antagonist cannot achieve. We believe that the allosteric modulator approach has not been explored for this target. The main goal of this proposal is to identify additional, new, potent allosteric modulators of TRPV1 that can be used to investigate TRPV1 function. Our recent report provides evidence of proof of concept, but the compounds are just at the edge of utility in terms of potency. […] The question of whether they can be used as analgesic agents is complex, but if suitable compounds are identified then testing for analgesic properties will be conducted. Compounds identified as agonists were re-tested in the primary screen for hit validation. NIH Chemical Genomics Center [NCGC] NIH Molecular Libraries Probe Centers Network [MLPCN] MLPCN Grant: MH089480 Assay Submitter (PI): Michael Iadarola, National Institute of Dental and Cranofacial Research
Upon TRPV1 activation in TRPV1 cells, the channel opens and extracellular cations flow through the channel into the cytosol. A calcium binding dye (Fluo-8) becomes fluorescent when bound to calcium. This dye is pre-loaded into cells and is used as a marker for calcium influx. The amount of accumulated calcium is precisely quantified using the FDSS kinetic reader and the calcium dye. For the HTS assay, freshly prepared cells are plated at a density of 2000/well in 3 ul medium in 1536-well plates and cultured overnight at 35.5C. Cells will be loaded with 1 ul of the homogeneous calcium dye (ABD Bioquest) at room temperature for 40 to 90 minutes. Plates will be loaded into the FDSS kinetic reader and a 1 sec / cycle for 10 second baseline signal will be measured. Compound library will then be added with a pintool at 23 nl and measured kinetically for 3 minutes. This portion of the read is considered the agonist portion of the screen. Following the 3 minutes of incubation, an on board pipettor will deliver 1 ul of capsaicin for a final concentration equal to the EC20. Signal will be measured kinetically for an additional 2 minutes. This portion of the read is considered the allosteric enhancer portion of the screen. The FDSS reader has a standard filter set capable of measuring calcium bound Fluo-8 (ex=480 and em=520 nm).
Potency is read from the fitted curve at half-maximal effect.

Activity change, positive = potentiation, inactive:
C=C(C(=O)Nc1ccccc1)c1ccc(C)cc1 -6.44%
COC(=O)C(C(=O)Nc1nc2ccccc2s1)C1CCCC1 (stereo not drawn) -7.89%
CC(C)NC(=O)COC(=O)c1ccc(O)cc1 -9.92%
O=C(NNC(=O)c1cccc(O)c1)Nc1ccc([N+](=O)[O-])cc1 3.43%
CCOC(=O)C1=C(O)C(=O)N(CCCn2ccnc2)C1c1ccc(C)cc1 (stereo not drawn) 6.89%
COc1ccc(N=Nc2c(C)[nH][nH]c2=O)cc1 0.545%
CCOCc1c(C(=O)Nc2ccc(OC)nc2)oc2ccccc12 -32.4%
CCC(=O)N(CCc1ccccc1)Cc1cc2cccc(C)c2[nH]c1=O -38.2%
Cc1ccc(S(=O)(=O)NCC(c2cccnc2)N2CCOCC2)cc1 (stereo not drawn) -3.52%
Cc1ncsc1CCC(=O)N1CCCC(Nc2ccc(C(C)C)cc2)C1 (stereo not drawn) -39.8%
COc1ccc(Cc2c(N)nc(C)nc2N)cc1 -6.3%
COCCN(CCOC)S(=O)(=O)c1ccc(C(=O)Nc2nnc(C3CC3)o2)cc1 -6.89%
COc1ccccc1-c1cc2ccccc2[nH]1 -5.83%
CCOC(=O)N1CCN(CCC(=O)Nc2cccc(Cl)c2C)CC1 -5.78%
Cc1ccc(NCc2n[nH]c(=S)n2-c2ccccc2)c(C)c1 9.07%
O=S(=O)(c1ccc2c(c1)OCCO2)N1CCN(c2cccc(Cl)c2)CC1 4.01%
Cc1nnc(SCC(=O)N(C)CC(=O)Nc2ccc(F)cc2)n1Cc1ccccc1 -5.01%
CCc1ccc(OCCCC(=O)NCc2ccccc2)cc1 -4.09%
CC(C)(C)c1ccc(C(=O)NNC(=O)C2CCCCC2)cc1 -33.1%
COc1ccc(C2=NCCn3nc4ccccc4c32)cc1 5.29%
CN(c1ccccc1)S(=O)(=O)c1ccc(Cl)c(C(=O)NCCc2c[nH]c3ccccc23)c1 -6.03%
CCCCn1c(=O)[nH]c(=O)c2c1nc(-c1ccc(OC)c(Br)c1)n2CC(C)C -3.67%
Cn1nc(C(C)(C)C)cc1C(=O)NCc1ccc(N2CCCC2=O)cc1 -1.47%
COc1cc(/C=N/NC(=S)Nc2cccnc2)cc(OC)c1OC -9.74%
CC(=O)c1cccc(NC(=S)NCCc2ccc(Cl)cc2)c1 -37.8%
C=CCOc1c(Br)cc(CNc2ccc3[nH]c(=O)[nH]c3c2)cc1OCC -25.8%
NC(=O)C1(c2ccccc2)OC1c1ccccc1 (stereo not drawn) -9.87%
COc1ccc(C(=O)N/N=C/c2ccc(OC)c(CSc3ccccn3)c2)cc1 6.12%
COc1ccc(-n2c(SCC(N)=O)nc3nc4c(cc3c2=O)COC(C)(C)C4)cc1 13.3%
CN(Cc1c(O)ccc2c1oc(=O)c1ccccc12)C1CCCCC1 -11.4%
CCC(C)Sc1cccc(-c2nc3ccc(Cl)cn3c2NCc2ccccc2)c1 (stereo not drawn) -38.7%
COc1ccc(Nc2nc(C)nc3c2oc2ccccc23)cc1 -37.7%
N=C1/C(=C\c2ccc(-c3ccc(C(=O)O)cc3)o2)C(=O)N=C2SC=C(c3ccccc3)N12 24.5%
Cc1cnc(NC(=O)c2cc3c(s2)CCCC3)s1 -38.8%
CC(C)(C)c1ccc(/C=C/C(=O)Nc2ccncc2)cc1 -38.6%
Cc1ccc(NC(=O)CCn2nc(C)cc2C)cc1 -6.67%
O=C(CSc1nnc(Cc2ccccc2)o1)NC1CC2CCC1C2 (stereo not drawn) 6.43%
CC(=O)c1cccc(Nc2nc(-c3ccccc3)nc3ccccc23)c1 -6.61%
CCOC(=O)N/N=C1\CCS(=O)(=O)c2ccc(Cl)cc21 4.78%
CCO[C@H]1OC(C(=O)NC2CC2)=C[C@@H](c2c[nH]c3ccccc23)[C@@H]1CCCO -2.5%
Cc1ccc(NC(=O)c2cc(S(=O)(=O)N3CCOCC3)ccc2F)c(C)c1 -31.2%
Cc1ccc(NC(=O)CCS(=O)(=O)c2ccc3c(c2)NC(=O)C(C)S3)cc1Cl (stereo not drawn) 1.02%
CCN(c1ccccc1)S(=O)(=O)c1ccc2c(c1)N(C(C)=O)CCO2 -20.4%
C(=N\Nc1nn2cnnc2c2ccccc12)/c1ccco1 -9.75%
CCN1C(=O)[C@@H]2[C@@H](c3ccc(-c4ccc(F)cc4)cc3)N3CCCC[C@@]3(C(=O)OC)[C@@H]2C1=O -8.18%
CCCCOc1ccc(C(=O)Nc2cccc(-n3cnnn3)c2)cc1OC -34.7%
CCc1cccc(C)c1NC(=S)N(CCCN1CCN(C)CC1)Cc1cccs1 -8.28%
Cc1[nH]c2ccccc2c1CCN(Cc1cccnc1)C(=S)Nc1ccc(F)cc1 -6.06%
O=C(Nc1ccccc1)Nc1nnc(SCc2ccc(Cl)cc2)s1 13.8%
O=C1c2ccc(Oc3ccc([N+](=O)[O-])cc3)cc2C(=O)N1CCCO -2.6%
CC(C)c1ccc(OCC(=O)Nc2ccncc2)cc1 -38.4%
Cc1c(=O)n(OCc2ccccc2F)c2ccccc2[n+]1[O-] 0.445%
CCN(CC(=O)Nc1ccccc1OC)CC(=O)Nc1sccc1C#N 5.9%
CC(=O)c1cccc(NC(=O)N2C3CCC2CC(NC(=O)Nc2ccccc2)C3)c1 (stereo not drawn) 4.86%
COc1ccc(NC(=O)CCCSc2nc(-c3ccco3)cc(C(F)(F)F)n2)cc1OC -38.7%
Cc1oc(C(C)(C)C)cc1C(=O)N1CCCC1C(=O)O (stereo not drawn) -8.94%
COc1ccc(C(=O)Nc2nc3ccccc3s2)cc1 -36%
CCc1ccccc1NC(=O)CCC(=O)c1cccs1 0.167%
CCCN1C(=O)/C(=C/c2ccncc2)SC1=S -8.91%
CCOc1ccc(-c2cccc(NS(=O)(=O)c3cc([N+](=O)[O-])ccc3Cl)c2)nn1 2.27%
CCc1ccc(/C=N/NC(=O)c2c[nH]c3ccccc23)s1 -39%
COc1ccc(OC)c(NC(=O)CCN2C(=O)c3ccccc3C2=O)c1 4.29%
COc1ccc(CNC(=O)C2(CC3CC(c4ccccc4)=NO3)CCN(C(=O)C3CCCC3)CC2)cc1 (stereo not drawn) -5.73%
CCOC(=O)C(Cc1ccccc1)C(=O)Nc1cccc(C)c1 (stereo not drawn) -5.17%
COc1ccc(-c2cn3cc(C)ccc3n2)cc1OC -5.92%
CC(=O)c1c[nH]c(C(=O)NCc2ccccc2Cl)c1 7.13%
O=C(O)c1coc2ccccc12 -8.38%
COc1ccc(Cn2nc(-c3ccccc3)c(N3CCCCC3)cc2=O)cc1 -39.1%
CCOC(=O)c1c(C)[nH]c(C)c1C(=O)CN1C(=O)NC(CC(C)C)C1=O (stereo not drawn) 0.659%
CC(=O)NS(=O)(=O)c1ccc(NC(=O)CC(C)c2ccccc2)cc1 (stereo not drawn) -3.07%
CC(/C=C/c1ccc2c(c1)OCO2)=N\NC(=O)c1ccccc1 6.97%
Cc1ccc(NC(=O)CSc2nnc(-c3ccccn3)n2C)cc1 0.532%

Potency, active:
CCOC(=O)C(C(=O)OCC)c1cc(Br)c2noc3c2c1C(=O)c1ccccc1-3 3.6 µM
